Data taken from PubChem BioAssay.

Biological target: NADPH oxidase 5 (Homo sapiens) (UniProt Q96PH1)
Experiment: compounds shifting NOX5 Amplex Red fluorescence – cell-based, HEK293-NOX5, NOX inhibitor project, primary screen (AID 1161)
Conditions: HEK293-NOX5, ionomycin, 45 min, higher = more signal

Chain of NADPH oxidase 5 (Homo sapiens) (Q96PH1 whole entry, looked up): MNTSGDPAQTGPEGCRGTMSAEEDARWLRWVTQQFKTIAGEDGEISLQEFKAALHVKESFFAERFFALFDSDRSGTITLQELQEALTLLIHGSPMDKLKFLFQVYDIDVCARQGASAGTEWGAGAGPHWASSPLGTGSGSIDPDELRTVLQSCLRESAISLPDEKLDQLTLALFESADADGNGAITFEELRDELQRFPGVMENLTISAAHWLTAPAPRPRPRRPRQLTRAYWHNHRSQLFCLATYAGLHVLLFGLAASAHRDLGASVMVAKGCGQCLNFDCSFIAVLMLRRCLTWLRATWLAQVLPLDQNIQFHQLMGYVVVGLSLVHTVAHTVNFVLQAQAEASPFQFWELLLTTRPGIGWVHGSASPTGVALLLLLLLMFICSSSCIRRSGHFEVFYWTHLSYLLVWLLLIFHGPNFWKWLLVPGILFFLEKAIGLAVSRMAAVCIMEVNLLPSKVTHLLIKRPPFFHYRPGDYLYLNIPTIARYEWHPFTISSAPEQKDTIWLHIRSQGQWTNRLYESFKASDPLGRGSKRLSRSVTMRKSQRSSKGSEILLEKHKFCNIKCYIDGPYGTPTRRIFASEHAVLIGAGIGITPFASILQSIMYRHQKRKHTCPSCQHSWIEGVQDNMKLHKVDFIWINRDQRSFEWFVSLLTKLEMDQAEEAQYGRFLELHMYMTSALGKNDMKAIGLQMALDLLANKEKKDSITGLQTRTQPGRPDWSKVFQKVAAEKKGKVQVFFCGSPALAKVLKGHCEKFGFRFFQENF

First: CCCc1cc2c(n1Cc1cc(F)cc(F)c1)C(C)C1CN(C(=O)c3ccccc3)C(C)(C(=O)OC)C21 (stereo not given)
Second: Cc1ccc(N2C(=O)c3ccccc3[C@@H](C(=O)NC3CC3)[C@@H]2c2ccc(CO)cc2)nc1
The z-score of the first is lower: -2.52 for the first, -1.51 for the second.

Compared with `CCCC[C@@H]1C[C@H]1[C@@H](NC(=O)c1ccco1)c1ccc(-c2ccccc2)cc1`, `COC(=O)[C@@]1(Cc2ccccc2)N=C(c2ccc(OCCCO)cc2)O[C@H]1c1ccccc1` is lower in z-score: -2 for the first, -3 for the second.

First: C=CC[C@@]12N=C(c3ccc(OCCCO)cc3)O[C@@H]1c1ccccc1N(C)C2=O
Second: [N-]=[N+]=Nc1ccccc1[C@@H]1OC(c2ccc(OCCCO)cc2)=N[C@]1(Cc1ccccc1)C(=O)N1CCOCC1
The z-score of the first is lower: -1.85 for the first, -1.77 for the second.

First: COc1cccc(-c2cccc(=O)o2)c1
Second: C=C[C@H](OC)[C@@H](OC(=O)Nc1ccc(OC)cc1)c1ccc(O)c(F)c1
The z-score of the first is lower: -1.47 for the first, 5.13 for the second.

Compared with `C=C[C@H](CO[Si](CC)(CC)CC)N(Cc1ccc(OC(C)=O)c(OC)c1)S(=O)(=O)c1ccc(Br)cc1`, `C=C(COC)/C(=C/C[C@@H](OC(=O)c1ccncc1)c1ccc(CO)o1)c1cc(C(=O)OC)ccc1OC` is higher in z-score: -1.27 for the first, -0.495 for the second.

Compared with `NC(=O)NCC#Cc1ccc2c(c1)[C@]1(C(=O)N2)[C@H](c2ccc(O)cc2)N2[C@H](c3ccccc3)[C@H](c3ccccc3)OC(=O)[C@H]2[C@@H]1C(=O)O`, `COCCOC(=O)N1C(=O)[C@@]2(c3cc(C#CCCO)ccc31)[C@H](C(N)=O)[C@H]1C(=O)O[C@H](c3ccccc3)[C@H](c3ccccc3)N1[C@@H]2c1ccc(O)cc1` is higher in z-score: -0.305 for the first, 0.728 for the second.

Compared with `COC(=O)C[C@H]1O[C@]2(C(=O)N(C)c3ccccc32)[C@@H](C)[C@@H]1[Si](C)(C)F`, `C=CC(=C)[C@H]1Oc2ccccc2S(=O)(=O)N2CCC[C@@H]12` is lower in z-score: 1.45 for the first, -1.38 for the second.

Compared with `O=C1C2C=CC(C(O)c3cc(C(F)(F)F)cc(C(F)(F)F)c3)N(n3cnnc3)C2C(=O)N1Cc1ccccc1` (stereo not given), `Cc1ccc(S[C@]2(C(=O)NCCCN(C)C)CC(=O)N(Cc3cc(C(F)(F)F)cc(C(F)(F)F)c3)[C@@H]2c2ccc(CO)cc2)cc1` is higher in z-score: -0.379 for the first, 0.942 for the second.

First: Cc1nc2cc(Br)ccc2c(=O)o1
Second: C=C(CCCC)/C(=C/C[C@@H](OC(C)=O)c1ccc(OCCO)cc1)c1cnc2ccccc2c1
The z-score of the first is higher: 0.256 for the first, -2.21 for the second.

First: COc1cc2c(cc1O)C(C1CC1)N(Cc1sc3ccccc3c1Cl)CC2 (stereo not given)
Second: COc1cc2c(cc1O)C(c1cccs1)N(C)CC2 (stereo not given)
The z-score of the first is lower: -3.45 for the first, -2.33 for the second.

First: CN1C=C(C(=O)OCCS(C)(=O)=O)C(C(=O)OCCS(C)(=O)=O)=CC(c2ccc(CO)cc2)=CC1C1CC1 (stereo not given)
Second: C=C(C(=O)CC[C@@H](OC(=O)c1cccnc1)c1ccccc1OCCO)C(C)C
The z-score of the first is lower: -2.52 for the first, -1.34 for the second.

First: O=C1C[C@@](C(=O)NCC(F)(F)F)(c2ccc([N+](=O)[O-])cc2)[C@@H](c2ccc(CO)cc2I)N1C1CCCCC1
Second: COCCOC(=O)N1C(=O)[C@@]2(c3cc(C#CC4(O)CCCCCC4)ccc31)[C@H](c1ccccc1OCCO)N1[C@H](c3ccccc3)[C@H](c3ccccc3)OC(=O)[C@H]1[C@@H]2C(=O)N1CCN(c2ncccn2)CC1
The z-score of the first is lower: 0.612 for the first, 1.03 for the second.

For `C=CCNC(=O)[C@H]1[C@@H]2C(=O)O[C@@H](c3ccccc3)[C@@H](c3ccccc3)N2[C@@H](c2ccccc2OCCO)[C@]12C(=O)Nc1ccc(C#CCC(C(=O)OC)C(=O)OC)cc12`, the z-score was 1.5.

System: not listed separately
Experiment: compound effects on lung adenocarcinoma cell viability – A549, calcein-AM fluorescence, 48 h, basal, profiling panel (AID 1162); further: test concentration not given here
Conditions: higher = more signal

First: CC(C)[Si]1(C(C)C)O[C@@H](c2ccccc2)c2cc(-c3ccc(-c4ccc(Cl)c(Cl)c4)o3)nc(-c3ccccc3)c21
Second: COC(=O)[C@@]1(Cc2ccccc2)N=C(c2ccc(OCCCO)cc2)O[C@H]1c1ccccc1
The z-score of the first is higher: 0.272 for the first, -1.98 for the second.

First: OCCCC1=CC(c2cccs2)N(Cc2cc3c(cc2Br)OCO3)CC1 (stereo not given)
Second: COc1cc2c(cc1O)C(c1cccs1)N(C)CC2 (stereo not given)
The z-score of the first is lower: -0.433 for the first, -0.416 for the second.

First: CCOC(=O)C[C@H]1[C@H](OC(=O)c2ccc(C(=O)c3ccccc3)cc2)[C@@H](NC(=O)c2ccc3ccccc3c2)c2cc(OCCCO)ccc2N1C(=O)Cc1ccc(OC)cc1
Second: COCCOC(=O)N1C(=O)[C@@]2(c3cc(C#CCC(C(=O)OC)C(=O)OC)ccc31)[C@H](C(=O)Nc1nc3ccccc3s1)[C@H]1C(=O)O[C@H](c3ccccc3)[C@H](c3ccccc3)N1[C@@H]2c1ccccc1OCCO
The z-score of the first is lower: -0.0783 for the first, 1.84 for the second.

First: C=C(CC1([C@@H](NP(=O)(c2ccccc2)c2ccccc2)[C@H]2C[C@@H]2CCCC)CC1)c1ccccc1
Second: CCCC[C@@H]1C[C@H]1[C@@H](NC(=O)c1ccco1)c1ccc(-c2ccccc2)cc1
The z-score of the first is lower: -0.665 for the first, -0.359 for the second.

Compared with `COc1cc(COC(C)=O)ccc1OC(C)=O`, `C=C[C@H](CO[Si](CC)(CC)CC)N(Cc1ccc(OC(C)=O)c(OC)c1)S(=O)(=O)c1ccc(Br)cc1` is lower in z-score: 1.97 for the first, -0.217 for the second.

Going from `C=C(CCCC)/C(=C/C[C@@H](OC(=O)c1ccncc1)c1ccc(OCCO)cc1)c1cc(C(=O)OC)ccc1OC` to `C=C(COC)/C(=C/C[C@@H](OC(=O)c1ccncc1)c1ccc(CO)o1)c1cc(C(=O)OC)ccc1OC`, the z-score falls from 0.941 to 0.27.

Compared with `C=C(CCCC)C(=O)CC[C@@H](OC(=O)c1ccccc1-c1ccccc1C(=O)O)c1ccc(OCCO)cc1`, `C=C(CCCC)/C(=C/C[C@@H](OC(C)=O)c1ccc(OCCO)cc1)c1cnc2ccccc2c1` is higher in z-score: -0.465 for the first, 2.57 for the second.

First: NC(=O)N1C(=O)C2C(C1=O)C1C=C(c3ccc(CO)cc3)C2C(c2cccs2)N1Cc1cccc(OC(F)(F)F)c1 (stereo not given)
Second: Cc1ccc(N2C(=O)c3ccccc3[C@@H](C(=O)NC3CC3)[C@@H]2c2ccc(CO)cc2)nc1
The z-score of the first is higher: 1.56 for the first, -0.684 for the second.

Going from `COCCOC(=O)N1C(=O)[C@@]2(c3cc(C#CCNC(N)=O)ccc31)[C@H](C(=O)N1CCN(c3ncccn3)CC1)[C@H]1C(=O)O[C@H](c3ccccc3)[C@H](c3ccccc3)N1[C@@H]2c1ccc(OCCO)cc1` to `COCCOC(=O)N1C(=O)[C@@]2(c3cc(C#CC4(O)CCCCCC4)ccc31)[C@H](c1ccccc1OCCO)N1[C@H](c3ccccc3)[C@H](c3ccccc3)OC(=O)[C@H]1[C@@H]2C(=O)N1CCN(c2ncccn2)CC1`, the z-score falls from 0.572 to -0.244.

First: CCCc1cc2c(n1Cc1cc(F)cc(F)c1)C(C)C1CN(C(=O)c3ccccc3)C(C)(C(=O)OC)C21 (stereo not given)
Second: C=C(C(=O)CC[C@@H](OC(=O)c1cccnc1)c1ccccc1OCCO)C(C)C
The z-score of the first is lower: -0.679 for the first, -0.125 for the second.

Going from `C=CC[C@@]12N=C(c3ccc(OCCCO)cc3)O[C@@H]1c1ccccc1N(C)C2=O` to `[N-]=[N+]=Nc1ccccc1[C@@H]1OC(c2ccc(OCCCO)cc2)=N[C@]1(Cc1ccccc1)C(=O)N1CCOCC1`, the z-score rises from -0.588 to -0.539.

Compared with `COc1cccc(-c2cccc(=O)o2)c1`, `C=C[C@H](OC)[C@@H](OC(=O)Nc1ccc(OC)cc1)c1ccc(O)c(F)c1` is higher in z-score: -1.06 for the first, -0.766 for the second.

First: NC(=O)NCC#Cc1ccc2c(c1)[C@]1(C(=O)N2)[C@H](c2ccc(O)cc2)N2[C@H](c3ccccc3)[C@H](c3ccccc3)OC(=O)[C@H]2[C@@H]1C(=O)O
Second: COCCOC(=O)N1C(=O)[C@@]2(c3cc(C#CCCO)ccc31)[C@H](C(N)=O)[C@H]1C(=O)O[C@H](c3ccccc3)[C@H](c3ccccc3)N1[C@@H]2c1ccc(O)cc1
The z-score of the first is higher: 0.517 for the first, -0.272 for the second.

Going from `COC(=O)C[C@H]1O[C@]2(C(=O)N(C)c3ccccc32)[C@@H](C)[C@@H]1[Si](C)(C)F` to `C=CC(=C)[C@H]1Oc2ccccc2S(=O)(=O)N2CCC[C@@H]12`, the z-score rises from 0.0967 to 0.159.

Compared with `O=C1C2C=CC(C(O)c3cc(C(F)(F)F)cc(C(F)(F)F)c3)N(n3cnnc3)C2C(=O)N1Cc1ccccc1` (stereo not given), `Cc1ccc(S[C@]2(C(=O)NCCCN(C)C)CC(=O)N(Cc3cc(C(F)(F)F)cc(C(F)(F)F)c3)[C@@H]2c2ccc(CO)cc2)cc1` is higher in z-score: -0.416 for the first, -0.159 for the second.

Compared with `Cc1nc2cc(Br)ccc2c(=O)o1`, `COc1cc2c(cc1O)C(C1CC1)N(Cc1sc3ccccc3c1Cl)CC2` (stereo not given) is lower in z-score: 0.504 for the first, -4 for the second.

Compared with `CN1C=C(C(=O)OCCS(C)(=O)=O)C(C(=O)OCCS(C)(=O)=O)=CC(c2ccc(CO)cc2)=CC1C1CC1` (stereo not given), `O=C1C[C@@](C(=O)NCC(F)(F)F)(c2ccc([N+](=O)[O-])cc2)[C@@H](c2ccc(CO)cc2I)N1C1CCCCC1` is lower in z-score: 1.39 for the first, -0.0922 for the second.

For `C=CCNC(=O)[C@H]1[C@@H]2C(=O)O[C@@H](c3ccccc3)[C@@H](c3ccccc3)N2[C@@H](c2ccccc2OCCO)[C@]12C(=O)Nc1ccc(C#CCC(C(=O)OC)C(=O)OC)cc12`, the z-score was 0.246.
